In PubChem BioAssay AID1159580 (chemical genetic matrix, 2015):
The whole screen tested about 5,500 compounds, of which about 2,000 (36%) were called active. Inconclusive results (about 18%) are left out. No stated cut-off is given here; in the data, active means normalized growth mostly below about 0.91 (no sharp cut-off); inconclusive means no clear call, values can overlap the other calls; inactive means mostly above about 0.92. The list shows a part of the results.

Assay: chemical genetic growth profiling, strain panel (AID 1159580);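 further: tested at 20 µM; growth read once vehicle control cultures reached saturation at 30 °C; 1 = growth at the plate median or of vehicle wells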
Conditions: S. cerevisiae deletion strains, growth OD

Measured: normalized growth

CCn1cc(C(=O)O)c(=O)c2ccc(Cc3ccccc3)nc21
inactive: locus YAL013W, strain DEP1, stronger effect = lower value 1.03 | locus YAL040C, strain CLN3, stronger effect = lower value 1 | locus YCL061C, strain MRC1 (second series), stronger effect = lower value 1.01 | locus YDR363W, strain ESC2, stronger effect = lower value 1.01 | locus YER002W, strain NOP16, stronger effect = lower value 0.964 | locus YGR078C, strain PAC10, stronger effect = lower value 0.971 | locus YJR075W, strain HOC1, stronger effect = lower value 1.02 | locus YMR263W, strain SAP30, stronger effect = lower value 1 | locus YMR307W, strain GAS1, stronger effect = lower value 1 | locus YNL128W, strain TEP1, stronger effect = lower value 0.988 | locus YNL153C, strain GIM3, stronger effect = lower value 0.923 | locus YNL175C, strain NOP13, stronger effect = lower value 0.972 | locus YNL197C, strain WHI3, stronger effect = lower value 0.942 | locus YNL224C, strain SQS1, stronger effect = lower value 0.965 | locus YNL322C, strain KRE1, stronger effect = lower value 0.991 | locus YOR083W, strain WHI5 (second series), stronger effect = lower value 1.09 | locus YPL241C, strain CIN2, stronger effect = lower value 1.01
